Inconclusive results are not listed. The source made the active and inactive calls. Calls come from the whole dose curve; as a rule, active = well fitted cell-killing curve with a large enough effect in the repeat runs; inconclusive = weak or mixed curves, or effect the other way; inactive = flat fitted curve, though single readings scatter.

This assay is described as follows: qHTS RealTime-Glo MT Cell Viability Assay in HepG2 cells - 40 hour (AID 1224870). Note: nearly all actives have a fitted effect of over 50% in size. The following applies: RealTime-Glo luminescence; series mostly up to 76.8 µM. From the text: National Center for Advancing Translational Sciences [NCATS]
NIH Chemical Genomics Center [NCGC]
U.S. Environmental Protection Agency [EPA]
National Institutes of Environmental Health Sciences [NIEHS]
National Toxicology Program [NTP]
U.S. Food and Drug Administration [FDA]
Measure of cell viability is critical in the cell-base assay. Analysis of cell viability is necessary for the characterization of cell responses to cytotoxic drugs and environmental stress. A RealTime-Glo MT Cell Viability Assay to monitor cell viability in real time of continues cell culture during 40 hours of compound treatment was used to screen Tox21 10K library compounds in HepG2 cells. The RealTime-Glo MT Cell Viability Assay is a nonlytic, homogeneous, bioluminescent method to measure cell viability in real time using a simple, plate-based method. The assay involves adding NanoLuc luciferase and a cell-permeant prosubstrate to cells in culture. Viable cells reduce the proprietary prosubstrate to generate a substrate for NanoLuc luciferase. This substrate diffuses from cells into the surrounding culture medium, where it is rapidly used by the NanoLuc Enzyme to produce a luminescent signal. The signal correlates with the number of viable cells, making the assay well suited for cytotoxicity studies.
Tox21 Assay Protocol Summary:
The mixture of HepG2 cell suspension and reagents were dispensed at 600cells/6 ul/well in 1536-well tissue culture treated black solid bottom plates using a Multidrop dispenser. After the assay plates were incubated at a 37 C/5% CO2 incubator for 5 hours, 23 nL of compounds dissolved in DMSO, positive and negative controls was transferred to the assay plate by a pintool work station. The plates were incubated at 37 C for 40 hours. The luminescence intensity were measured at 0h, 8h, 16h, 24h, 32h and 40h time points using ViewLux plate reader during compound treatment.
(In general: qHTS replaces the single test concentration by a dilution series.)
`CN(C)CCO`: the result was inactive.

For the compound `O=c1[nH]c2ccccc2c(=O)o1`, the outcome was inactive.

For `O=c1n(Cl)c(=O)n(Cl)c(=O)n1Cl`, the result was inactive.

With `CCNc1nc(NC(C)(C)C)nc(SC)n1`, the outcome was inactive.

Turning to `O=NN1CCCCCCC1`, the compound was classed as inactive.

For the compound `CCOC(=O)c1ccccc1C(=O)OCC`, the compound was called inactive.

Regarding `O=[N+]([O-])c1ccc([As](=O)(O)O)cc1`, the call was inactive.

Turning to `CCOP(=S)(OCC)Oc1cnc2ccccc2n1`, the call was inactive.

For the compound `C#CC(C)(C)NC(=O)c1cc(Cl)cc(Cl)c1`, the call was inactive.

As for `Cc1ccc(N)cc1N`, the call was inactive.

On to `CN=C=S`, for which the call was inactive.

Regarding `CCCCCCCCCCCC#N`, the compound was called inactive.

As to `C#CCN(C)[C@H](C)Cc1ccccc1`, the compound was classed as inactive.

Regarding `COC(=O)c1ccccc1C(=O)OC`, the outcome was inactive.

Consider `CCCCN(CCCC)SN(C)C(=O)Oc1cccc2c1OC(C)(C)C2`, for which the compound was called inactive.

With `CCC[N+](=O)[O-]`, the outcome was inactive.

With `O=c1[nH]c(=O)[nH]c(=O)[nH]1`, the outcome was inactive.

On to `CC(Oc1ccc(Cl)cc1Cl)C(=O)O` (stereo not given), for which the compound was called inactive.

On to `CCCCOC(=O)c1ccccc1C(=O)OCCCC`, for which the compound was classed as inactive.

`c1cc2c3c(cccc3c1)CC2`: the result was inactive.

With `Cc1ccc([N+](=O)[O-])cc1C`, the call was inactive.

For `c1ccc(-c2ccccc2)cc1`, the compound was called inactive.

For `CCN(CC)c1ccccc1`, the compound was classed as inactive.

Turning to `CCCCN(CC)C(=O)SCCC`, the compound was called inactive.

For `Clc1ccccc1Cl`, the compound was called inactive.

With `CCCCCCCCCl`, the compound was classed as inactive.

`CN1C(=O)CN=C(c2ccccc2)c2cc(Cl)ccc21`: the compound was called inactive.

Take `O=C(NC(=O)c1c(F)cccc1F)Nc1cc(Cl)c(OC(F)(F)C(F)C(F)(F)F)cc1Cl` (stereo not given): the call was inactive.

Take `CCCN(CCC)c1c([N+](=O)[O-])cc(C(F)(F)F)cc1[N+](=O)[O-]`: the compound was called inactive.

For the compound `CC(C)(Cl)Cl`, the compound was called inactive.

`CC(C)C#N`: the compound was called inactive.

Consider `Nc1ccc(Oc2ccc(N)cc2)cc1`, for which the outcome was inactive.

Take `C=CCO`: the compound was classed as inactive.

In the case of `[O-][Cl+2]([O-])O`, the result was inactive.

Take `CN(N=O)c1ccccc1`: the outcome was inactive.

On to `c1ccc2c(c1)oc1ccccc12`, for which the outcome was inactive.

As for `CC(Br)C(=O)O` (stereo not given), the call was inactive.

Consider `CC(C)N1C(=O)c2ccccc2NS1(=O)=O`, for which the call was inactive.

`Cc1cc(-c2cc(C)c(N)c(C)c2)cc(C)c1N`: the compound was called inactive.

On to `CCCCCOC(=O)c1ccccc1C(=O)OCCCCC`, for which the outcome was inactive.

The values are drawn from PubChem BioAssay (Tox21).
